Compound activity deposited in PubChem by several laboratories.
Mtb bLac sens = beta-lactam sensitization of Mtb H37Rv, H37Rv; actives 0.27% (n = 330,000); inhibition, % at 25 µM; M. tuberculosis H37Rv growth with meropenem, percent inhibition; call rule not given here;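 note: growth measured after seven days incubation then overnight dye step; 0% = bacteria only wells and 100% = bacteria with antibiotic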
Mtb UGM inh = M. tuberculosis UGM enzyme inhibitors, primary screen, biochemical, fluorescence polarization, single point | purified UGM, fluorescence polarization probe displacement | inhibition, % at 10 µM | actives 0.06% (n = 320,000); in the data active = inhibition above about 10%, passing the limit was not always enough
Rv3671c inh = Rv3671c serine protease inhibitors, primary screen, biochemical, fluorescence polarization, M. tuberculosis H37Rv; actives 0.048% (n = 320,000); inhibition, % at 5.96 µM; AID 2606, 2010; P9WHR9; in the data active = inhibition above about 38%;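 note: extracellular domain of Rv3671c used as enzyme; 0% = enzyme with DMSO and 100% = no enzyme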
Target sequence (P9WHR9 whole entry, looked up, the tested form may be a part): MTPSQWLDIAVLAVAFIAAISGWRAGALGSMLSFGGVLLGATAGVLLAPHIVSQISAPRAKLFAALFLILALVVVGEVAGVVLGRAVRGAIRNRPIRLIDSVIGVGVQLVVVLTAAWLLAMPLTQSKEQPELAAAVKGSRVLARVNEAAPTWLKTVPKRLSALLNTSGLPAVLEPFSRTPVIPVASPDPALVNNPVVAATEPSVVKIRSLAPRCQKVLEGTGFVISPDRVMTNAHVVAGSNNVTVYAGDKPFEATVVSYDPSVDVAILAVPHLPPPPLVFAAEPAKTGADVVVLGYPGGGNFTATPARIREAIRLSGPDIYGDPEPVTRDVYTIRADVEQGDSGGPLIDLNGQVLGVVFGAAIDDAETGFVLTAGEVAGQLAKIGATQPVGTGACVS
FadD28 FP inh = inhibitors of FadD28 bisubstrate probe binding, primary screen, biochemical, fluorescence polarization, single point; actives 0.22% (n = 360,000); AID 588549, 2011; Mycobacterium tuberculosis FadD28 fatty-acid-AMP ligase; inhibition, % at 12.5 µM; in the data active = inhibition above about 8.5%, passing the limit was not always enough
GDH-TPI counter-1 = GDH-TPI coupling enzyme inhibitors, primary screen, artefact control for M. tuberculosis FBA inhibitor project, biochemical, absorbance, full deck; AID 588335, 2011; GDH-TPI coupled enzyme counterscreen, NADH absorbance; inhibition, % at 4.8 µM; actives 1.2% (n = 360,000); in the data active = inhibition above about 30%;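 note: 0% = DMSO wells and 100% = wells lacking the enzyme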
FBA Mtb inh = Mtb FBA enzyme inhibitors, primary screen, biochemical, fluorescence, strain H37Rv. AID 588726, 2011. Fructose-bisphosphate aldolase (Mycobacterium tuberculosis (strain ATCC 25618 / H37Rv)), …. purified M. tuberculosis FBA, fluorescence read-out. actives 2.3% (n = 360,000). inhibition, % at 1 µM;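 note: 0% = vehicle and 100% = reference inhibitor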
Mtb FBA confirm = M. tuberculosis aldolase blockers, biochemical, fluorescence, strain H37Rv, confirmation; inhibition, % at 1 µM; AID 651616, 2012; actives 78% (n = 5,600); shares compounds with FBA Mtb inh; purified M. tuberculosis FBA, fluorescence read-out;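 note: 0% = vehicle wells and 100% = reference inhibitor wells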
GDH-TPI counter-2 = GDH-TPI coupling enzyme inhibitors, artefact control for M. tuberculosis FBA inhibitor project, biochemical, fluorescence, high throughput; GDH-TPI coupled enzyme counterscreen; shares compounds with FBA Mtb inh; actives 81% (n = 5,600); AID 652141, 2013; inhibition, % at 1 µM; in the data active = inhibition above about 10%
Starred values were filed as active, the others as inactive; · = not tested or not shown; + = active, no number. In the library only some 3.7% were active in any assay of this set; here they are far more common. Cut-off read from the data, not from the text of the source, unless noted: active = inhibition above about 27%; inactive = the rest.

SMILES	Mtb bLac sens	Mtb UGM inh	Rv3671c inh	FadD28 FP inh	GDH-TPI counter-1	FBA Mtb inh	Mtb FBA confirm	GDH-TPI counter-2
COc1ccc(CN2CCc3cc(OC)c(OC)cc3C2)cc1O	-9	-3	-6	-2	1	-1	·	·
CC(=O)c1cccc(OC(=O)C2=CC=CN3CCS(=O)(=O)N=C23)c1	-1	5	-1	-1	12	44*	146*	152*
CC(=O)N(O)c1ccc(C=Cc2ccccc2)cc1	·	·	·	-1	·	3	·	·
O=[N+]([O-])c1cc(C(F)(F)F)ccc1NCCc1c[nH]c2ccccc12	98	0	2	0	4	-7	·	·
CCCCCCC(=O)Nc1c2c(nc3ccccc13)N(C)CC2	-3	2	-3	-1	6	48*	94*	100*
CCOC(=O)c1sc(N(C)C)nc1-c1ccccc1	3	4	7	1	14	39*	136*	97*
CCOC(=O)c1cn(Cc2ccccc2)c2cc(C)nn2c1=O	6	-4	-2	-2	2	53*	103*	86*
O=C(COc1ccc2c3c(c(=O)oc2c1)CCC3)NCC1CCC(C(=O)O)CC1 (stereo unspecified)	-1	-1	-3	0	15	16	·	·
COC(=O)c1ccc(C(=O)OC)c(=O)[nH]1	5	-1	-4	0	7	62*	3	0
N#Cc1nc(-c2ccco2)oc1NCc1ccco1	0	4	-5	-2	13	40*	172*	176*
Cc1ccn2c(NC3CCCCC3)c(-c3cccc(SC4CCCCC4)c3)nc2c1	28	3	-3	-6	2	21	·	·
O=C(COc1ccc2c(c1)oc(=O)c1ccccc12)NC(Cc1ccc(Cl)cc1)C(=O)O (stereo unspecified)	-2	-1	-22	-11	13	74*	186*	132*
CCOC(=O)N1CCN(C(=O)c2cc3c(=O)n4ccccc4nc3s2)CC1	-11	1	-7	0	13	49*	67*	58*
CC(=O)Nc1ccc(S(=O)(=O)NNc2cccc(C)c2)cc1	-9	-1	-5	0	-2	1	·	·
CCN(C(=S)Nc1cccnc1)c1cccc2ccccc12	-2	0	-6	-1	5	49*	148*	128*
Cc1nc2oc3c(NCc4ccccn4)ncnc3c2c2c1COC(C)(C)C2	1	0	-5	-1	9	94*	86*	74*
COc1ccc(-c2cc(C(=O)N3CCC4(CC3)OCCO4)c3ccccc3n2)cc1	-1	-2	4	0	21	110*	-1	1
CC1(C)Cc2c(C#N)c(NCCN3CCOCC3)nc(-c3ccco3)c2CO1	-9	1	-6	-2	-4	13	·	·
CNc1ccccc1C(=O)OC(C)C(=O)Nc1ccc(S(=O)(=O)N2CCCC2)cc1 (stereo unspecified)	3	-3	-8	1	-1	39*	-2	-4
CCCn1nc2cc(C(=O)NCc3ccc(OC)cc3)ccc2c1OCC	-2	0	1	-1	3	48*	60*	32*
Cc1ccc(-c2cc(C(=O)NCCCn3ccnc3)c3ccccc3n2)s1	8	-3	10	-3	9	110*	154*	125*
